# In PubChem BioAssay (NCI):
# The panel holds about 83,000 compounds, 20% with a hit somewhere; the sample as a whole holds those more often.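 Growth was measured after 48 h exposure to one concentration of compound in 96-well plates. Values under 10 count as active.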 Unmarked numbers belong to inactive results. Calls of active or inactive are those of the source.
# How the values were obtained:
# Experiment in all cases: NCI-60 one-dose screen, 48 h (100 = growth as untreated, 0 = no growth, -100 = all killed)
# Settings in all cases: 10 µM unless noted
# HCT-15 colon = tested on: HCT-15 colon
# HT29 colon = tested on: HT29 colon
# SNB-75 CNS = tested on: SNB-75 CNS
# SNB-19 CNS = tested on: SNB-19 CNS
# U251 CNS = tested on: U251 CNS
# PC-3 prostate = tested on: PC-3 prostate
# SK-MEL-5 melanoma = tested on: SK-MEL-5 melanoma
# UACC-62 melanoma = tested on: UACC-62 melanoma
# LOX IMVI melanoma = tested on: LOX IMVI melanoma
# SK-MEL-28 melanoma = tested on: SK-MEL-28 melanoma
# SK-MEL-2 melanoma = tested on: SK-MEL-2 melanoma
# EKVX NSCLC = tested on: EKVX NSCLC
# SN12C renal = tested on: SN12C renal
# UO-31 renal = tested on: UO-31 renal
# TK-10 renal = tested on: TK-10 renal
# ACHN renal = tested on: ACHN renal
# CAKI-1 renal = tested on: CAKI-1 renal
# CCRF-CEM leukemia = tested on: CCRF-CEM leukemia
# MOLT-4 leukemia = tested on: MOLT-4 leukemia
# A498 renal = tested on: A498 renal
Compound,growth (HCT-15 colon),growth (HT29 colon),growth (SNB-75 CNS),growth (SNB-19 CNS),growth (U251 CNS),growth (PC-3 prostate),growth (SK-MEL-5 melanoma),growth (UACC-62 melanoma),growth (LOX IMVI melanoma),growth (SK-MEL-28 melanoma),growth (SK-MEL-2 melanoma),growth (EKVX NSCLC),growth (SN12C renal),growth (UO-31 renal),growth (TK-10 renal) [%],growth (ACHN renal),growth (CAKI-1 renal),growth (CCRF-CEM leukemia) [%],growth (MOLT-4 leukemia),growth (A498 renal)
Cc1ccccc1-c1cc(-c2ccc(Br)s2)[nH]c(=O)c1C#N,98.7%,112%,92.3%,103%,106%,98.9%,93.1%,92.3%,94.2%,108%,113%,85.6%,102%,83.3%,109,101%,88.1%,106,92.7%,
COc1ccc(/C=C(\C#N)c2cc3ccccc3n2C)cc1,23.9%,9.49% (active),1.11% (active),32.8%,15.9%,38.8%,23.2%,38.3%,39.4%,62.1%,67%,39.1%,44.7%,48.5%,,45.5%,33.5%,18.3,17.4%,-12.9% (active)
c1ccc(-c2n(Cc3ccc4ccccc4n3)c3ccccc3[n+]2Cc2ccc3ccccc3n2)cc1,47.9%,0.506% (active),-21.5% (active),10.6%,12.1%,5.27% (active),-95.9% (active),-45% (active),-75.8% (active),-4.75% (active),-20.7% (active),13.5%,2.63% (active),27.8%,,34.2%,-17.6% (active),,-16.9% (active),-16.4% (active)
Cc1c(C(=O)Nc2nc(-c3ccccc3)cs2)nnn1-c1cccc2ccccc12,57.9% [50 µM],64.3% [50 µM],80.6% [50 µM],72.3% [50 µM],72.7% [50 µM],53.8% [50 µM],-2.94% [50 µM] (active),49.2% [50 µM],43.4% [50 µM],69.9% [50 µM],48.2% [50 µM],39.3% [50 µM],67.9% [50 µM],49.7% [50 µM],,58.1% [50 µM],35.8% [50 µM],,30.4% [50 µM],58.5% [50 µM]
Cc1cc(C)c(S(=O)O)c(C)c1,111%,100%,86.6%,102%,105%,94.6%,105%,102%,93.9%,113%,97.8%,105%,108%,,104,103%,99%,94,109%,92.7%
Brc1ccccc1Nc1ccc2nnc(-c3ccncc3)n2n1,80.6%,109%,93.9%,100%,102%,102%,104%,108%,92.5%,99%,98%,,101%,82.1%,114,97%,87.1%,85,92.6%,101%
COc1ccc(/C=C(\C#N)c2ccc(OC)cc2)cc1,66.2%,35.6%,76%,80.5%,48.8%,73.7%,32%,54.5%,48.3%,80.6%,54.4%,92.2%,67.5%,,76.7,88.3%,64.7%,55.6,56.9%,46.6%
Fc1ccccc1Nc1ccc2nnc(-c3ccncc3)n2n1,95.6%,103%,101%,100%,101%,101%,103%,107%,95.6%,112%,92.8%,,103%,88%,114,99.6%,102%,96.1,98.8%,95.6%
